Bioassay records as filed in PubChem.
The list is a sample of the results.
aSyn UTR act – Activators via SNCA 5'UTR binding, MLPCN | activity score, % (tested at 7.5 µM), hits read low | alpha-synuclein 5'UTR reporter, activators screen | 7.1% of 300,000 active; in the data active = activity score below about -60%
* hit, by the source's call.

SMILES | aSyn UTR act
COc1ccc(N/C=C\C(=O)c2ccc3c(c2)OCO3)cc1 | -264*
Cc1cccc(N=C/C(C(=O)C(F)(F)F)=C(\O)c2ccco2)c1 | -167*
O=Nc1c(-c2c(O)[nH]c3cc(Br)ccc23)[nH]c2ccccc12 | 77
CN(C)/N=C/c1ccc(OS(=O)(=O)c2ccccc2)cc1 | -157*
COc1ccc(CCn2nc(C)c([N+](=O)[O-])c2C)cc1 | -101*
Cc1ccc(NC(=O)Cc2ccc(F)cc2)cc1 | -81*
CSCc1ccc(C(=O)Nc2cccc(C)c2C)cc1 | -82*
C=CCn1cccc(C(=O)Nc2ccc(Cl)cc2)c1=O | -141*
O=C(N/N=C/C(Br)=C/c1ccccc1)c1cccs1 | -366*
C(=N\Nc1nncc2ccccc12)/c1ccccn1 | 98
Cc1cc2oc3cc(NCCC4CCCN4C)ccc3c(=O)c2cc1C (stereo unspecified) | -184*
CCOc1ccc(NC(=O)CN(C)c2ccc(S(=O)(=O)N(C(C)C)C(C)C)cn2)cc1OCC | 61
CCc1ccc(C(=O)c2cncc(Br)c2)cc1 | -63*
COc1cc(C(=O)Nc2ccc3c(c2)OCCO3)ccc1OC(C)C | -163*
CCN=c1scc(-c2ccc(F)cc2)n1/N=C/c1ccccn1 | -73*
COC(=O)c1cn(CCOc2ccccc2)c2ccccc12 | -153*
C/C(=C\C(=S)Nc1ccccc1)Nc1cccc2ccccc12 | -104*
O=C(N=C1N=C2C=CC=CN2Cc2ccccc21)c1ccc(S(=O)(=O)N2CCCC2)cc1 | -134*
C=CCOc1ccc(/C=C2\SC(N3CCCCC3)=NC2=O)cc1 | -66*
COc1ccc(-c2csc(NC(=O)CSc3n[nH]c(C)n3)n2)cc1 | -104*
CC(C)CC(=O)Nc1cccc(-c2cn3ccsc3n2)c1 | -126*
CCCCNc1nc2cccnc2s1 | -78*
Cc1ccc(-c2cn3c(n2)SCC3)cc1 | -144*
COc1ccc2oc(C(=O)OCC(=O)NCCN3C(=O)CSC3=O)c(C)c2c1 | -71*
CCOC(=O)c1ccc(NC(=O)Nc2ccon2)cc1 | 64
SMILES | aSyn UTR act
CC(=Nc1ccc(O)cc1)c1sc2ccccc2c1O | -187*
Cc1ccc(OCCOc2ccc(Br)cc2)c([N+](=O)[O-])n1 | -182*
O=C(CN1C(=O)NC2(CCCCCC2)C1=O)c1ccc2c(c1)OCCO2 | -154*
Cc1ccc(-c2cc(C(=O)N3CCN(c4ccccc4O)CC3)c3ccccc3n2)o1 | -81*
COc1ccc(/C=C/C(=O)N(C)C2CCCCC2)cc1Br | -92*
CCc1ccc(C2CC(c3ccco3)=NN2S(C)(=O)=O)cc1 (stereo unspecified) | -89*
COc1ccc(NC(=O)c2cnn(-c3ccccc3)c2C)cc1 | -62*
CN(C(=O)c1ccc(OC2CCN(CCc3ccccc3)CC2)cc1)C1CCCCC1 | -125*
CCC(=O)NCCc1nc2cc(NC(=O)c3cccc([N+](=O)[O-])c3)ccc2n1C | -70*
CCOC(=O)CSc1nc2cc(OC)ccc2cc1C#N | -109*
CCOc1ccc(CCNC(=O)COC(=O)c2cccc(N(C)C)c2)cc1OCC | -90*
Nc1cc(N)nc(SCc2ccccc2)n1 | -110*
Cn1c(=O)n(C)c2cc(NC(=O)CCl)ccc21 | -180*
CN(C)S(=O)(=O)c1cccc(NC(=O)/C=C/c2ccccc2[N+](=O)[O-])c1 | -65*
O=C(c1ccc2oc(CCCc3ccccc3)nc2c1)N1CCCCC1CO (stereo unspecified) | -87*
COc1ccc(/C=C/c2nnc(NC(=O)C(C)(C)C)s2)cc1 | -96*
Cc1cc(C(=O)Nc2ccc(Cl)cc2)c(C)n1Cc1cccs1 | -67*
COc1ccc(/C=C2/SC(=S)N(CCCC(=O)Nc3ccc(O)cc3)C2=O)cc1 | 68
CC1N/C(=C\C(=O)c2ccccc2)N(O)C1(C)C (stereo unspecified) | -124*
c1ccc(Cn2c(-c3cncs3)nc3ccccc32)cc1 | -92*
COc1ccc(OC)c(Cc2nnc(CCC(=O)NC3CCCCCCC3)o2)c1 | -118*
COc1cc(-c2ccc(NC(=O)NC3CC3)c(OC)c2)ccc1NC(=O)NC1CC1 | -99*
NC(=O)c1ccsc1NC(=O)CCc1ccccc1 | -153*
O=C(CSc1nccn1-c1ccc(F)cc1)Nc1ccc2c(c1)OCO2 | -65*
N#CCCN/N=C(/Cc1nc2ccccc2[nH]1)c1ccc(Cl)cc1 | -67*
SMILES | aSyn UTR act
CN(C)/C=N/c1sc2c(c1C#N)CCCCC2 | -124*
COc1nc(-c2ccc(C)cc2)ccc1-c1noc(-c2ccco2)n1 | -70*
Cc1cccc(-n2cnc(C(=O)N/N=C/c3ccccc3)c2)n1 | -78*
O=C(Nc1ccc(-c2nc3ccccc3s2)c(OC(=O)c2ccccc2)c1)c1ccccc1 | -175*
O=Cc1ccc2noc(-c3ccc(Cl)cc3)c2c1 | -67*
O=[N+]([O-])c1cccc(C2Nc3cccc4cccc(c34)N2)c1 | -72*
CC(=O)c1cccc(NC(=O)c2csc3c2CCCCC3)c1 | -67*
COc1ccc2c(c1)O[C@H](c1ccc3c(c1)OCO3)[C@@H](O)C2=O | -86*
O=c1oc(Nc2cccc(Cl)c2)nc2ccccc12 | -85*
CC1CCN(C(=O)CCc2nnc(-c3ccccc3)o2)CC1 | -106*
O=C(Nc1nc(-c2ccc3c(c2)OCCO3)cs1)C1CCCC1 | -151*
CN1c2ccccc2C(O)=C(C(=O)Nc2ccccc2)S1(=O)=O | -84*
O=[N+]([O-])c1cccc(-c2nc(-c3ccncc3)no2)c1 | -89*
O=C(COC(=O)Cn1cnc2ccccc21)Nc1cc2c(cc1Cl)C(=O)c1ccccc1C2=O | -162*
O=C(c1ccccc1)c1c(O)nc(-c2ccccc2)n(-c2ccccc2)c1=O | -67*
O=C(Nc1cccc(O)c1)c1ccc(S(=O)(=O)N2CCCCCC2)cc1 | -68*
O=c1c2ccc(Cl)cc2nc(-c2cccc(C(F)(F)F)c2)n1O | 78
O=C(N/N=C/c1ccc(-c2cccc([N+](=O)[O-])c2)o1)c1cccs1 | -118*
CS(=O)(=O)c1ccc2nc(NC(=O)c3ccccc3Cl)sc2c1 | -109*
COc1cccc(NS(=O)(=O)NC(=O)c2cn(C)c3ccccc23)c1 | -69*
O=C(Nc1cccc(O)c1)c1ccc(Br)c(S(=O)(=O)N2CCCCC2)c1 | -70*
Cc1cccc2sc(NC(=O)c3ccc(Cl)s3)nc12 | -199*
Nc1cc2nn(-c3ccccc3)nc2cc1Cl | -157*
CN=C(c1ccc(C)cc1)n1c(=S)nc(-c2ccc(C)cc2)n(C)c1=S | -149*
O=c1cccc2n1Cc1cc3ccccc3nc1-2 | -152*
SMILES | aSyn UTR act
CC(=O)NC(CC(=O)Nc1ccc2c(c1)OCCO2)c1ccccc1 (stereo unspecified) | -77*
Cc1ccc(C(=O)N/N=C/c2c(O)ccc3ccccc23)cn1 | 62
Cc1ccc(N=C2C(=S)N(c3ccc(C)cc3)C(=N)N2/N=C/c2ccc(Cl)cc2)cc1 | -156*
CCN(C(=O)c1cc2cc3ccc(C)cc3nc2o1)c1ccc(OC)cc1 | -307*
COc1cccc(-c2nn(-c3ccccc3)cc2CO)c1 | -127*
COc1ccc(C(=O)/C=C/c2cccs2)c(OC(=O)c2cccc([N+](=O)[O-])c2)c1 | -366*
O=C(CCSc1ccccn1)Nc1ccc(Br)cc1 | -153*
O=C(CSc1nc2ncccc2[nH]1)c1ccc2c(c1)OCO2 | -86*
BrC(=C\c1ccccc1)/C=N/Nc1nc2ccccc2[nH]1 | -158*
O=C(Nc1cccnc1)c1sc2cccc(F)c2c1Cl | -166*
